Measured values published in PubChem BioAssay AID1159580 (chemical genetic matrix, 2015).
Where “and” joins values, the source holds several entries; their conditions need not be identical. Equal entries are not always repeated. Out of some 5,500 compounds screened, about 2,000 (36%) were called active. Roughly 18% stayed inconclusive and do not appear here. No stated cut-off is given here; in the data, active means normalized growth mostly below about 0.91 (no sharp cut-off); inconclusive means no clear call, values can overlap the other calls; inactive means mostly above about 0.92. Some of the results follow.

Test: chemical genetic growth profiling, strain panel (AID 1159580);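 further: tested at 20 µM; growth read once vehicle control cultures reached saturation at 30 °C; 1 = growth at the plate median or of vehicle wells; lower values mean less growth of the strain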
Conditions: S. cerevisiae deletion strains, growth OD

Measured: normalized growth

OC(CCN1CCCCC1)(c1ccccc1)c1ccccc1
inactive: locus YAL021C, strain ccr4, active compounds read low 1.01 | locus YAL026C, strain drs2, active compounds read low 0.985 | locus YAL030W, strain snc1, active compounds read low 0.99 | locus YBL061C, strain skt5, active compounds read low 0.986 | locus YBR009C, strain hhf1, active compounds read low 0.939 | locus YBR021W, strain FUR4, active compounds read low 1.02 | locus YBR023C, strain chs3, active compounds read low 0.99 | locus YBR171W, strain sec66, active compounds read low 0.987 | locus YBR229C, strain ROT2, active compounds read low 1 | locus YBR231C, strain swc5, active compounds read low 1.01 | locus YBR279W, strain paf1, active compounds read low 0.995 | locus YCL011C, strain gbp2, active compounds read low 0.969 | locus YCL016C, strain dcc1, active compounds read low 0.975 | locus YCL029C, strain bik1, active compounds read low 1.01 | locus YCL061C, strain MRC1, active compounds read low 1 | locus YCL069W, strain vba3, active compounds read low 0.977 | locus YCR088W, strain abp1, active compounds read low 0.983 | locus YDL005C, strain med2, active compounds read low 1.01 | locus YDL035C, strain GPR1, active compounds read low 1.04 | locus YDL040C, strain nat1, active compounds read low 0.992 | locus YDL074C, strain BRE1, active compounds read low 1.03 | locus YDL101C, strain DUN1, active compounds read low 1.01 | locus YDL134C, strain PPH21, active compounds read low 1.03 | locus YDL185W, strain tfp1, active compounds read low 1.01 | locus YDL192W, strain arf1, active compounds read low 1.02 | locus YDR001C, strain nth1, active compounds read low 0.989 | locus YDR069C, strain doa4, active compounds read low 0.997 | locus YDR101C, strain arx1, active compounds read low 0.993 | locus YDR137W, strain rgp1, active compounds read low 1.01 | locus YDR159W, strain sac3, active compounds read low 1.01 | locus YDR162C, strain NBP2, active compounds read low 1.01 | locus YDR195W, strain ref2 1.02 | locus YDR297W, strain sur2, active compounds read low 0.984 | locus YDR318W, strain mcm21, active compounds read low 1.01 | locus YDR334W, strain swr1, active compounds read low 0.99 | locus YDR335W, strain msn5, active compounds read low 0.986 | locus YDR388W, active compounds read low 1.01 | locus YDR392W, strain spt3, active compounds read low 0.886 | locus YDR502C, strain sam2, active compounds read low 1 | locus YEL003W, strain gim4, active compounds read low 0.98 | locus YEL037C, strain rad23, active compounds read low 0.985 | locus YEL061C, strain CIN8 (second series), active compounds read low 0.977 | locus YEL061C, strain CIN8, active compounds read low 1.01 | locus YER015W, strain faa2, active compounds read low 0.994 | locus YER016W, strain bim1, active compounds read low 0.997 | locus YER110C, active compounds read low 1.01 | locus YER111C, strain swi4, active compounds read low 0.983 | locus YER155C, strain BEM2 (second series), active compounds read low 0.995 | locus YER155C, strain BEM2, active compounds read low 1 | locus YER167W, strain BCK2, active compounds read low 1.01 | locus YFR010W, strain ubp6, active compounds read low 0.987 | locus YGL078C, strain dbp3, active compounds read low 1 | locus YGL086W, strain mad1, active compounds read low 1 | locus YGL167C, strain pmr1, active compounds read low 0.984 | locus YGL173C, strain kem1, active compounds read low 0.986 | locus YGL227W, strain vid30, active compounds read low 0.989 | locus YGL240W, strain doc1, active compounds read low 1.02 | locus YGL248W, strain PDE1, active compounds read low 1.01 | locus YGL253W, strain hxk2, active compounds read low 1.02 | locus YGR078C, strain PAC10, active compounds read low 1.01 | locus YGR135W, strain pre9, active compounds read low 1.01 | locus YGR252W, strain gcn5, active compounds read low 1.01 | locus YHR013C, strain ard1, active compounds read low 1.01 | locus YHR027C, strain rpn1, active compounds read low 0.99 | locus YHR030C, strain SLT2, active compounds read low 1.01 and 1.03 | locus YHR079C, strain IRE1 (second series), active compounds read low 1.01 | locus YHR079C, strain IRE1, active compounds read low 1.03 | locus YHR094C, strain hxt1, active compounds read low 1.01 | locus YHR129C, strain ARP1, active compounds read low 1 | locus YHR142W, strain chs7, active compounds read low 0.946 | locus YHR200W, strain rpn10, active compounds read low 1.01 | locus YIL066C, strain RNR3, active compounds read low 1.01 | locus YIL073C, strain SPO22, active compounds read low 1.09 | locus YIL125W, strain kgd1, active compounds read low 1.01 | locus YIR030C, strain dcg1, active compounds read low 1.01 | locus YJL092W, strain hpr5, active compounds read low 0.988 | locus YJL095W, strain BCK1 (second series), active compounds read low 0.982 | locus YJL095W, strain BCK1, active compounds read low 0.996 and 1.05 | locus YJL115W, strain asf1, active compounds read low 0.982 | locus YJL129C, strain trk1, active compounds read low 0.987 | locus YJL134W, strain LCB3, active compounds read low 1 | locus YJL154C, strain vps35, active compounds read low 0.984 | locus YJL164C, strain tpk1, active compounds read low 0.967 | locus YJL166W, strain qcr8, active compounds read low 1 | locus YJL168C, strain set2, active compounds read low 1.01 | locus YJL187C, strain SWE1 (second series), active compounds read low 1.01 | locus YJL187C, strain SWE1, active compounds read low 0.996 | locus YJR043C, strain POL32, active compounds read low 1.04 | locus YJR066W, strain TOR1, active compounds read low 0.938
